The source of these data is PubChem BioAssay (Tox21).

A short description of experiment [1]: qHTS assay to identify small molecule agonists of the vitamin D receptor (VDR) signaling pathway - cell viability counter screen (AID 743224). Also: nearly all actives have a fitted effect of over 50% in size. Also: potency is read from the fitted curve at half-maximal effect. In a few lines: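 VDR-bla cell line, quantitative HTS format; 16 h compound incubation (37C, 5% CO2); ATP-based CellTiter-Glo luminescence measured in the reporter assay wells.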
(In general: Quantitative high-throughput screening tests each substance at several concentrations.)

Experiment [2] can be described thus: qHTS assay to identify small molecule antagonists of the vitamin D receptor (VDR) signaling pathway - cell viability counter screen (AID 743225). Also: nearly all actives have a fitted effect of over 50% in size. Also: potency is read from the fitted curve at half-maximal effect. In outline: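 Luminescent cell viability (CellTiter-Glo) in VDR-bla HEK 293T cells after 16 h compound exposure at 37C in the presence of 3 nM final 1-alpha,25-dihydroxy vitamin D3.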
Experiment [3] is described as follows: qHTS assay to identify small molecule agonists of the NFkB signaling pathway - cell viability counter screen (AID 1159515; calls by dose curve; also: nearly all actives have a fitted effect of over 55% in size; also: potency is read from the fitted curve at half-maximal effect). In outline:
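Viability in NFkB-bla ME-180 cells was measured by CellTiter-Glo luminescence, 30 min room temperature, in wells already treated 5 hr with compounds and read for reporter FRET.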

The nature of experiment [4]: qHTS assay to identify small molecule antagonists of the retinoid-related orphan receptor gamma (ROR-gamma) signaling pathway - cell viability counter screen (AID 1159520). Also: nearly all actives have a fitted effect of over 50% in size. Also: potency is read from the fitted curve at half-maximal effect. In a few lines: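 Tet-on ROR gamma CHO cells were given compounds for 2 hr, then doxycycline hyclate at 1 uM final, and incubated 16 hr at 37 C. Viability was measured as ATP content by CellTiter-Glo luminescence.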

Experiment [5] can be described thus: qHTS assay to identify small molecule agonists of the AP-1 signaling pathway (AID 1159526; calls by dose curve).
Experiment [6] addresses Retinoic acid receptor RXR-alpha (Homo sapiens) (UniProt P19793). The experiment can be described thus: qHTS assay to identify small molecule agonists of the RXR signaling pathway (AID 1159527; calls by dose curve; also: nearly all actives have a fitted effect of over 35% in size). In outline:
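Beta-lactamase reporter assay, agonist format. Engineered HEK 293T line, charcoal-stripped FBS at 2%, overnight (16 hr) exposure, fluorescence at 460 and 530 nm after 405 nm excitation.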

Experiment [7] is described as follows: qHTS assay to identify small molecule antagonists of the retinoid acid receptor (RAR) signaling pathway - cell viability counter screen (AID 1159551). Also: nearly all actives have a fitted effect of over 35% in size. In a few lines:
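Following overnight attachment, C3RL4 reporter cells received DMSO-dissolved compounds and then retinol (1 uM final). Six hours later at 37 C, ATP content was measured by CellTiter-Glo luminescence.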

The nature of experiment [8]: qHTS assay to identify small molecule antagonists of the retinoic acid receptor (RAR) signaling pathway (AID 1159552; also: nearly all actives have a fitted effect of over 50% in size; also: potency is read from the fitted curve at half-maximal effect). In outline:
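Readout: luciferase luminescence, 30 min post-reagent at RT. Setup: C3RL4 RARE reporter cells, compounds plus retinol 1 uM final, 6 hr incubation at 37 C and 5% CO2.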

Experiment [9] in a line: qHTS assay to identify small molecule agonists of the retinoic acid receptor (RAR) signaling pathway (AID 1159553). Also: potency is read from the fitted curve at half-maximal effect. In a few lines:
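Cell line C3RL4, RARE luciferase reporter. Treatment: compounds in DMSO, 6 hr, 37 C, 5% CO2, after overnight plating. Detection: luminescence, 30 min RT after reagent.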

The target of experiment [10] is Nuclear receptor ROR-gamma (Homo sapiens) (UniProt P51449). The experiment can be described thus: qHTS assay to identify small molecule antagonists of the retinoid-related orphan receptor gamma (ROR-gamma) signaling pathway (AID 1159521; also: nearly all actives have a fitted effect of over 50% in size; also: potency is read from the fitted curve at half-maximal effect). In outline:
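CHO cells expressing RORγ under a TET-on promoter, luciferase under RORE control. Dox 1 uM final, 16 h; compounds added 2 h prior. Luminescence decrease measured.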

Experiment [11] can be described thus: qHTS assay to identify small molecule agonists of the AP-1 signaling pathway - cell viability counter screen (AID 1159525; calls by dose curve; also: nearly all actives have a fitted effect of over 55% in size; also: potency is read from the fitted curve at half-maximal effect). In a few lines: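 AP-1-bla ME-180 cells in Opti-MEM with 0.5% dialyzed FBS, compound exposure 5 h at 37 C in 15-point titration. Viability read in the same wells as ATP content by CellTiter-Glo luminescence, normalised to tetra-n-octylammonium bromide and DMSO controls.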

Experiment [12] in a line: qHTS assay to identify small molecule agonists of the RXR signaling pathway - cell viability counter screen (AID 1159529). Also: nearly all actives have a fitted effect of over 50% in size. Also: potency is read from the fitted curve at half-maximal effect. In a few lines:
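Same-well viability check after the LiveBLAzer FRET read: CellTiter-Glo added, luminescence measured after 30 min at room temperature. Reporter HEK 293T cells had been treated with compounds for 16 hr following a 5 hr preincubation.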

Experiment [13] in a line: qHTS assay to identify small molecule antagonists of the estrogen related receptor (ERR) signaling pathway - cell viability counter screen (AID 1224818).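 Also: series mostly up to about 46 µM; viability measured after 17.5 h of compound exposure.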 In outline: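 Here, ERR cells are plated at 2,000 cells per well, allowed 6 h to attach, and treated with compounds in DMSO for 17.5 h at 37 C. CellTiter-Fluor is then added and fluorescence read after 30 min.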
Experiment [14] is described as follows: qHTS assay to identify small molecule antagonists of the estrogen related receptor (ERR) signaling pathway (AID 1224819). In a few lines: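 LOPAC library screened for antagonism as reduced One-Glo luminescence in ERR reporter cells (2,000/well). Compounds were added after 6 h pre-incubation and left 18 h at 37C; reading followed a 30 min room-temperature reagent step.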

The nature of experiment [15]: qHTS assay to identify small molecule agonists of the estrogen related receptor (ERR) signaling pathway (AID 1224820). In outline:
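Cells: ERR line from NTP, 2,000/well. Pre-incubation 6 h, 37 C/5% CO2. Compound (DMSO) pin transfer, 18 h 37 C. One-Glo, 30 min RT, luminescence.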

For experiment [16], the system named is estrogen-related receptor alpha (ERRalpha) with PGC-1alpha coactivator, human. The experiment in a line: qHTS assay to identify small molecule antagonists of the estrogen related receptor signaling pathway with the pleiotropic PPARgamma coactivator (PGC) (AID 1224821; calls by dose curve). In a few lines: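 Luminescent read-out (One-Glo, 30 min at room temperature) following 18 h treatment of PGC/ERR cells at 37 C with compounds delivered in DMSO. Cells had settled 6 h at 37 C/5% CO2 before dosing.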

The nature of experiment [17]: qHTS assay to identify small molecule antagonists of the estrogen related receptor signaling pathway with the pleiotropic PPARgamma coactivator (PGC) cell viability counter screen (AID 1224822; also: series mostly up to about 46 µM). In a few lines:
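qHTS format, DMSO compound stocks pin-transferred onto PGC/ERR cells 6 h after plating; 17.5 h exposure at 37 C, then CellTiter-Fluor fluorescence.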

A short description of experiment [18]: qHTS assay to identify small molecule agonists of the estrogen related receptor signaling pathway with the pleiotropic PPARgamma coactivator (PGC) (AID 1224823). In a few lines: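 Steps: plate PGC/ERR cells at 2,000 cells/well; incubate 6 h, 37 C/5% CO2; pin-transfer compounds (DMSO); incubate 18 h, 37 C; add One-Glo; 30 min RT; read luminescence.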

Where “and” joins values, the source holds several entries; their conditions need not be identical. Identical values can stand only once. Inconclusive results are not listed. Some structures have more than one record in an assay (separate samples or runs), and their calls can disagree. Calls of active or inactive are those of the source. Unless noted, calls follow the shape of the dose curve; as a rule, active = well fitted curve in the direction sought with a large enough effect in the repeat runs; inconclusive = weak or mixed curves; inactive = no such curve, though single readings can be large; an effect the other way counts as inactive or inconclusive.

Chain of Retinoic acid receptor RXR-alpha (Homo sapiens) (P19793 whole entry, looked up): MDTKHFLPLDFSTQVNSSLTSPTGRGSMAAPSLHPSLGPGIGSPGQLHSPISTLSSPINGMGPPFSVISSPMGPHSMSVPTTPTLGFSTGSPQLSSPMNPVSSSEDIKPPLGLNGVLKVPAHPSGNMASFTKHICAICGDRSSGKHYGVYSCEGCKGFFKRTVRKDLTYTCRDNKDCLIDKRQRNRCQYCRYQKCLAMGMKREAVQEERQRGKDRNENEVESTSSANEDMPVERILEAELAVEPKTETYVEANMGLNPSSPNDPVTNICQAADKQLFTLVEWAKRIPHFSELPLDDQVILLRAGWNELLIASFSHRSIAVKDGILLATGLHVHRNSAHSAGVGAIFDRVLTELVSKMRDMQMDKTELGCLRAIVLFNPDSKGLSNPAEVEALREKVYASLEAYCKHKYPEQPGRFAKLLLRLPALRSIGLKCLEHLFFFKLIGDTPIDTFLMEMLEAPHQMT

For `COc1ccc(-c2ccc3cc(C(=O)O)ccc3c2)cc1C12CC3CC(CC(C3)C1)C2`, the Potency in [1] was 23.7 µM (active); in experiment [3] it was 21.3 µM (active); in experiment [4], 29.8 µM (active); in [9] it was 0.0298 µM (active). The Potency entry in experiment [2], in [5], in [6], in experiment [7] and in [8] was “inactive” throughout.
`CCCCN(CCCC)c1ccc(C(=O)c2ccccc2C(=O)O)c(O)c1`: the Potency result in experiment [3], in [10], in [11], in [5] and in experiment [7] was “inactive” in each case.
Turning to `CN(C)c1ccc(SC#N)cc1`, the Potency result in experiment [1], in experiment [4], in [11], in [12] and in [9] was “inactive” in each case. Besides, the Potency in experiment [3] is 17.4 µM (active); in experiment [8], 9.69 µM (active).
On to `CC(C)OC(=O)c1cc2c(OCC(O)CNC(C)(C)C)cccc2[nH]1` (centres undefined), for which the Potency entry in experiment [1], in [2], in experiment [3], in [4], in experiment [11] and in experiment [5] was “inactive” each time. Also, the Potency result in [12], in experiment [7], in [8] and in [9] was “inactive” each time.
As to `Nc1c2ccccc2nc2ccccc12`, the Potency result in experiment [1], in [3], in experiment [10], in experiment [11] and in [5] was “inactive” in each case.
As to `O=C1c2c(O)ccc(Nc3ccc(CCO)cc3)c2C(=O)c2c([N+](=O)[O-])ccc(O)c21`, the Potency result in experiment [1], in experiment [2], in experiment [3], in [10], in experiment [11] and in experiment [12] was “inactive” in each case. For the same compound, in [8], the Potency entry was “inactive”.
Turning to `CC(C)(C)C(=O)OCOC(=O)[C@@H]1N2C(=O)[C@@H](NC(=O)[C@H](N)c3ccccc3)[C@H]2SC1(C)C`, the Potency entry in experiment [1], in experiment [2], in experiment [3], in [4], in [11] and in [6] was “inactive” each time. For the same compound, the Potency result in experiment [12], in [7] and in [9] was “inactive” each time.
Regarding `CCCCC(CC)COC(=O)c1ccccc1C(=O)O` (centres undefined), the Potency entry in experiment [3], in experiment [4], in experiment [11], in experiment [12], in experiment [7] and in experiment [13] was “inactive” throughout. Besides, the Potency result in experiment [14], in experiment [16] and in experiment [17] was “inactive” each time. In addition, the call in experiment [15] and in experiment [18] was inactive.
For `Cc1onc(-c2c(Cl)cccc2Cl)c1C(=O)N[C@@H]1C(=O)N2[C@@H]1SC(C)(C)[C@@H]2C(=O)O`, the Potency entry in experiment [1], in experiment [2], in [3], in [4], in [11] and in experiment [12] was “inactive” each time. In addition, the Potency entry in experiment [7] and in experiment [9] was “inactive” throughout.
Consider `Oc1ccc(Cl)cc1Sc1cc(Cl)ccc1O`, for which the Potency in experiment [1] was 21.8 µM (active) and 23.7 µM (active); in [2], 30.8 µM (active); in experiment [10], 19.3 µM (active) and 13.3 µM (active); in experiment [11] it was 54.8 µM (active) and inactive; in experiment [12], 43.6 µM (active); in experiment [8], 26.6 µM (active). Besides, the Potency result in [3] and in experiment [9] was “inactive” in each case.
